Where a name gives a salt, the structure may show the parent alone. ± gives the standard deviation or the standard deviation of the averaged measurements.
Tested on: Danio rerio Tg(wt1b:EGFP) embryo, pronephros
Experiment: glomerular separation, fold change vs DMSO control; higher = glomeruli further apart (abnormal)
Details: 25 µM; exposure: 24-48 hpf
In short: (§1)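 Dechorionated Tg(wt1b:EGFP) zebrafish embryos were treated with 25 μM compound in 0.5% DMSO, in HEPES-buffered E3 with 0.003% PTU, from 24 to 48 hpf at 28.5°C. On maximum projections of dorsal pronephros images, 16 hand-placed reference points in Fiji gave distances and angles, and values more than 2 SD from the feature mean were left out. Results are fold changes over the mean of same-day DMSO-treated embryos.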

SMILES | glomerular separation
CN(C)CC/C=C1/c2ccccc2COc2ccc(CC(=O)O)cc21 [Olopatadine hydrochloride] | 0.914 ± 0.34
CC(C)NNC(=O)c1ccncc1 [Iproniazide phosphate] | 0.735 ± 0.21
CC(C(=O)O)c1ccc(C(=O)c2ccccc2)s1 (stereo unspecified) [Tiaprofenic acid] | 1.58 ± 0.4
O=c1oc2ccccc2c(O)c1Cc1c(O)c2ccccc2oc1=O [Dicumarol] | 0.799 ± 0.23
COC(=O)CCc1ccc(OCC(O)CNC(C)C)cc1 (stereo unspecified) [Esmolol hydrochloride] | 0.66 ± 0.2
Cc1cc(=O)n(-c2ccccc2)n1C [Antipyrine] | 1 ± 0.28
CCCCC[C@H](O)/C=C/[C@H]1[C@H](O)CC(=O)[C@@H]1CCCCCCC(=O)O [Alprostadil] | 1.21 ± 0.52
CCc1nn(CCCN2CCN(c3cccc(Cl)c3)CC2)c(=O)n1CCOc1ccccc1 [Nefazodone hydrochloride] | 0.987 ± 0.43
CNS(=O)(=O)Cc1ccc2[nH]cc(CCN(C)C)c2c1 [Sumatriptan succinate] | 0.982 ± 0.29
CC(=O)N[C@@H](CC(C)C)C(=O)O [N-Acetyl-L-leucine] | 1.02 ± 0.21
Nc1nc(=O)c2nc(CNc3ccc(C(=O)N[C@@H](CCC(=O)O)C(=O)O)cc3)cnc2[nH]1 [Folic acid] | 0.808 ± 0.29

Tested on: Danio rerio Tg(wt1b:EGFP) embryo, pronephros
Experiment: glomerular width (mean of left and right), fold change vs DMSO control; higher = wider glomerulus
Details: 25 µM; exposure: 24-48 hpf
In short: as §1

SMILES | glomerular width
Nc1nc(NC2CC2)c2ncn([C@H]3C=C[C@@H](CO)C3)c2n1 [Abacavir Sulfate] | 1.05 ± 0.052
COc1cc(C(=O)NS(=O)(=O)c2ccccc2C)ccc1Cc1cn(C)c2ccc(NC(=O)OC3CCCC3)cc12 [Zafirlukast] | 0.9694 ± 0.0078
Cn1c(=O)c2c(ncn2CC2OCCO2)n(C)c1=O [Doxofylline] | 0.971 ± 0.021
COc1ccnc(C[S+]([O-])c2nc3cc(OC(F)F)ccc3[nH]2)c1OC (stereo unspecified) [Pantoprazole sodium] | 1.042 ± 0.0056
CCn1cc(C(=O)O)c(=O)c2ccc(C)nc21 [Nalidixic acid sodium salt] | 1.11 ± 0.025
O=S(=O)(O)c1cc(O)ccc1O [Ethamsylate] | 0.89 ± 0.079
CN(C)CCCN1c2ccccc2CCc2ccc(Cl)cc21 [Clomipramine hydrochloride] | 0.947 ± 0.035
CC(=O)Nc1ccc(CC(=O)O)cc1 [Actarit] | 1.116 ± 0.0018
CC/C(=C(\c1ccccc1)c1ccc(OCCN(C)C)cc1)c1ccccc1 [Tamoxifen citrate] | 0.977 ± 0.019
N=C(N)N/N=C/c1c(Cl)cccc1Cl [Guanabenz acetate] | 1.072 ± 0.01
COc1cc2nc(N3CCN(C(=O)c4ccco4)CC3)nc(N)c2cc1OC [Prazosin hydrochloride] | 1 ± 0.021
CC(C)[C@H]1CC[C@H](C(=O)N[C@H](Cc2ccccc2)C(=O)O)CC1 [Nateglinide] | 1.04 ± 0.024
COc1ccc2c3c1O[C@H]1C[C@@H](O)C=C[C@@]31CCN(C)C2 [Galanthamine hydrobromide] | 1.04 ± 0.0055
Cn1c(=O)c2c(ncn2CC(O)CO)n(C)c1=O (stereo unspecified) [Diprophylline] | 0.966 ± 0.01
CC(C)(Oc1ccc(C2CC2(Cl)Cl)cc1)C(=O)O (stereo unspecified) [Ciprofibrate] | 0.934 ± 0.023
CC(C)(C)NC[C@H](O)COc1cccc2c1CCCC2=O [(-) -Levobunolol hydrochloride] | 1.07 ± 0.0039
CC(C)CC(=O)N[C@H](C(=O)N[C@H](C(=O)N[C@@H](CC(C)C)[C@@H](O)CC(=O)N[C@@H](C)C(=O)N[C@@H](CC(C)C)[C@@H](O)CC(=O)O)C(C)C)C(C)C [Pepstatin A] | 1.03 ± 0.012
N=C(N)N1CCc2ccccc2C1 [Debrisoquin sulfate] | 0.9804 ± 0.0064
CC(C)(C)NC(=O)[C@@H]1CN(Cc2cccnc2)CCN1C[C@@H](O)C[C@@H](Cc1ccccc1)C(=O)N[C@H]1c2ccccc2C[C@H]1O [Indinavir sulfate] | 0.851 ± 0.062
CC(CN1c2ccccc2Sc2ccccc21)N(C)C (stereo unspecified) [Promethazine hydrochloride] | 0.9984 ± 0.0084

SMILES | glomerular width
CO[C@H]1/C=C/O[C@@]2(C)Oc3c(C)c(O)c4c(c3C2=O)C2=NC3(CCN(CC(C)C)CC3)NC2=C(NC(=O)/C(C)=C\C=C\[C@H](C)[C@H](O)[C@@H](C)[C@@H](O)[C@@H](C)[C@H](OC(C)=O)[C@@H]1C)C4=O [Rifabutin] | 0.94 ± 0.1
CC(C)(C)NCC(O)COc1cccc2c1CCC(=O)N2 (stereo unspecified) [Carteolol hydrochloride] | 0.909 ± 0.034
C=C(CC)C(=O)c1ccc(OCC(=O)O)c(Cl)c1Cl [Ethacrynic acid] | 1.02 ± 0.0053
CCN(CC)CCNC(=O)c1ccc(N)cc1 [Procainamide hydrochloride] | 1.11 ± 0.027
CC[C@H](C)[C@H](N)C1=N[C@H](C(=O)N[C@@H](CC(C)C)C(=O)N[C@H](CCC(=O)O)C(=O)N[C@H](C(=O)N[C@H]2CCCCNC(=O)[C@H](CC(N)=O)NC(=O)[C@@H](CC(=O)O)NC(=O)[C@H](Cc3cnc[nH]3)NC(=O)[C@@H](Cc3ccccc3)NC(=O)[C@H]([C@@H](C)CC)NC(=O)[C@@H](CCCN)NC2=O)[C@@H](C)CC)CS1 [Bacitracin] | 0.912 ± 0.019
O=C1Cc2cc(CCN3CCN(c4nsc5ccccc45)CC3)c(Cl)cc2N1 [Ziprasidone  Hydrochloride] | 1.03 ± 0.025
C[C@@H]1[C@H](O)[C@@H](C)/C=C/C=C/C=C/C=C/C=C/C=C/C=C/[C@H](O[C@@H]2O[C@H](C)[C@@H](O)[C@H](N)[C@@H]2O)C[C@@H]2O[C@](O)(C[C@@H](O)C[C@@H](O)[C@H](O)CC[C@@H](O)C[C@@H](O)CC(=O)O[C@H]1C)C[C@H](O)[C@H]2C(=O)O [Amphotericin B] | 0.907 ± 0.13
C[N+](C)(C)CCCCCC[N+](C)(C)C [Hexamethonium dibromide dihydrate] | 1.09 ± 0.035
NCCCC[C@H](N[C@@H](CCc1ccccc1)C(=O)O)C(=O)N1CCC[C@H]1C(=O)O [Lisinopril] | 0.998 ± 0.058
CN(C)CC/C=C1/c2ccccc2COc2ccc(CC(=O)O)cc21 [Olopatadine hydrochloride] | 0.97 ± 0.013
CC(C)NNC(=O)c1ccncc1 [Iproniazide phosphate] | 1.03 ± 0.024
CC(C(=O)O)c1ccc(C(=O)c2ccccc2)s1 (stereo unspecified) [Tiaprofenic acid] | 1.07 ± 0.067
O=c1oc2ccccc2c(O)c1Cc1c(O)c2ccccc2oc1=O [Dicumarol] | 0.772 ± 0.025
COC(=O)CCc1ccc(OCC(O)CNC(C)C)cc1 (stereo unspecified) [Esmolol hydrochloride] | 1.15 ± 0.035
Cc1cc(=O)n(-c2ccccc2)n1C [Antipyrine] | 0.98 ± 0.024
CCCCC[C@H](O)/C=C/[C@H]1[C@H](O)CC(=O)[C@@H]1CCCCCCC(=O)O [Alprostadil] | 0.867 ± 0.036
CCc1nn(CCCN2CCN(c3cccc(Cl)c3)CC2)c(=O)n1CCOc1ccccc1 [Nefazodone hydrochloride] | 1.05 ± 0.061
CNS(=O)(=O)Cc1ccc2[nH]cc(CCN(C)C)c2c1 [Sumatriptan succinate] | 1.03 ± 0.053
CC(=O)N[C@@H](CC(C)C)C(=O)O [N-Acetyl-L-leucine] | 1.075 ± 0.0078
Nc1nc(=O)c2nc(CNc3ccc(C(=O)N[C@@H](CCC(=O)O)C(=O)O)cc3)cnc2[nH]1 [Folic acid] | 0.941 ± 0.044
